{"source": "paper PMC12136788", "binders": {"B1": {"name": "chr2:232320318:232320319:-_ENSG00000115053_ENST00000322723|hu_hu|hu_hu_hu_mus_True|28_78 (ssRNA)", "RNA": "GGGAGUUCUACAGUCCGACGAUCACUAUUAAAGUCUACAAAACCAAACCCUUUGGAGGACCCAGUUUCCCGAUCAGUGACUAUUCUUGCACGAACAGAGCCCUCAAAUGACUCCUUUAAGGUCUCUUCAGUGGUAUCCUCAGACAACAGAGGAUUGAGCAUCA"}, "B2": {"name": "chr13:100518589:100518590:+_ENSG00000125246_ENST00000339105|hu_hu|FALSE|FALSE (ssRNA)", "RNA": "GGGAGUUCUACAGUCCGACGAUCUUCUCGUGACUGUCUAAGCAGCCCAGCUCCAUCUCGAAAGUCAAUGUACACCAGAUCUAUGGCUUGGAGACCAAAGGCUUUCGCUAUGACAACAAUCUUUUGCCGGGCGUAGAGAAUAUCCAACAGAGGAUUGAGCAUCA"}, "B3": {"name": "chr17:60770872:60770873:+_ENSG00000011028_ENST00000303375|hu_hu|hu_hu_hu_mus_True|1_58 (ssRNA)", "RNA": "GGGAGUUCUACAGUCCGACGAUCUCUUUAAAAAAAAAAAAAAAAAGACAAACAAUAAUAGCACAUUUCGAGAAUCAUCAACUACAGUAGAGGGUCCGCUUUGAGUUUUUGUUCACAUCGUCCUGCACUGGGACACGACCAGGACAACAGAGGAUUGAGCAUCA"}, "B4": {"name": "chr17:60770872:60770873:+_ENSG00000011028_ENST00000303375|hu_hu|hu_hu_hu_mus_True|58_58 (ssRNA)", "RNA": "B3 RNA with A137G, C138G, C139G, G141C, G142U, A143G"}, "B5": {"name": "chr17:60770872:60770873:+_ENSG00000011028_ENST00000303375|hu_hu|hu_hu_hu_mus_True|58_88 (ssRNA)", "RNA": "GGGAGUUCUACAGUCCGACGAUCUCUUUAAAAAAAAAAAAAAAAAGUUUAAAAACAAUAGCACAUUUCGAGAAUCAUCAACUACAGUAGAGGGUCCGCUUUGAGUUUUUGUUCACAUCGUCCUGCACUGGGACACGGGGACUGCAACAGAGGAUUGAGCAUCA"}, "B6": {"name": "chr22:38882006:38882007:-_ENSG00000100201_ENST00000396821|hu_hu|FALSE|FALSE (ssRNA)", "RNA": "GGGAGUUCUACAGUCCGACGAUCAGGAGGAGGAGGGGGAGGAGGAGGAGGGUAUUGGUAGGCAGUCUGCCCCAUGUAACCUAUCAUAUUGGUAGCUCCCGGAGGCUGUGCAAACUGUUGUGACAUCAGUGGCUGUGGCUGCUGCAACAGAGGAUUGAGCAUCA"}, "B7": {"name": "chr10:28872372:28872373:+_ENSG00000095787_ENST00000354911|hu_mus|FALSE|FALSE (ssRNA)", "RNA": "GGGAGUUCUACAGUCCGACGAUCUGCAUCUGAAGUUUUGCUUGGAUUAUUGCUUGGAUUAGAAGAAUGUGAAUUUGAACUAUGAAGUGCACUGUGGUUGUGUGAGUUUUCUUGUGGAGAGUAACUGGUCCCACCGUCCCUUUCCAACAGAGGAUUGAGCAUCA"}, "B8": {"name": "chr19:8913615:8913616:-_ENSMUSG00000071658_ENSMUST00000096259|mus_hu|mus_mus_mus_hu_False|18_108 (ssRNA)", "RNA": "GGGAGUUCUACAGUCCGACGAUCAGGGGGGCACCAACUUCUGCCUGAAAUGGGUGCCCCACCCAGUAGGGAGUUGCAGCUGAAAGUAUCUGAUGCAGAAGCAGUGACUAUACGAAAGGUCACUAGAGGGGAGGGCCAGGCCAGCAACAGAGGAUUGAGCAUCA"}, "B9": {"name": "49433355_49433581_8031_CDS_ENSG00000167548_ENST00000301067|human|control|control (ssRNA)", "RNA": "GGGAGUUCUACAGUCCGACGAUCGCGCUGGAUCUGCUGCCGAAUCAGCAGCUCUCGUAGUCGCUGGCGCUGCCGUUGCUUCUCCAGCUCUGUUUGGCUAAGGCCGGACAUGCCUGGGUCCUGGGUACCUGGGAGUUCAGCUGUCAACAGAGGAUUGAGCAUCA"}, "B10": {"name": "chr15:11317090:11317091:-_ENSMUSG00000022241_ENSMUST00000022849|mus_mus|FALSE|FALSE (ssRNA)", "RNA": "GGGAGUUCUACAGUCCGACGAUCUUCUGUGAGGAUGGCAAUCAUUCUUUCCACCGACCCCAGGAUGGCUCUGUGAACAAUCACUGGCCUUUUCUUAUCAUCGCCAUCGUGGCUGACGUAAGUAAGGUUAAACCUGAUGGGCAACAACAGAGGAUUGAGCAUCA"}, "B11": {"name": "chr4:87735950:87735951:+_ENSG00000163629_ENST00000511467|hu_hu|FALSE|FALSE (ssRNA)", "RNA": "GGGAGUUCUACAGUCCGACGAUCCUCACCAUGUCCUUGUAACAAUGUCUGCUAUCAUCAAAUGCUGCCUUUAAUCAUCCCUAAGAUCUGCAUUGUUUGGUUAGUGUUAAAAUUUUGUAAAUAAUUAUCAUAGGUUAAAGUAGCCAACAGAGGAUUGAGCAUCA"}, "B12": {"name": "chr20:57609950:57609951:-_ENSG00000101166_ENST00000355937|hu_mus|FALSE|FALSE (ssRNA)", "RNA": "GGGAGUUCUACAGUCCGACGAUCGAUCUUUUGUUUAGAUCAAAAGUCACAGCCUUACCCCACCUCAUUAAAAAAAAAGAUCUACCUAAAAUAAUUGUGUCUUUUAAAUAACAAAUAAUAUGAUGCCAGCUUGAGAGUCCUGGACAACAGAGGAUUGAGCAUCA"}, "B13": {"name": "133533018_133533138_1595_3pUTR_ENSG00000113575_ENST00000481195|human|control|control (ssRNA)", "RNA": "GGGAGUUCUACAGUCCGACGAUCUAGAAGGGAGGCCUUGGUAAUUAUUUUUAAAAAUGUUCAUUAAGCUCCAAUGAUUGUUUGCUGCUAUCCUUAUCUACAGUCAUGCUGAGUAAAGCUAUAGCUAAAUGGAAGUUAAAUUGUCAACAGAGGAUUGAGCAUCA"}, "B14": {"name": "chr4:87735950:87735951:+_ENSG00000163629_ENST00000511467|hu_hu|motif|central (ssRNA)", "RNA": "B11 RNA with U81G, A82G"}, "B15": {"name": "chr7:66561770:66561771:+_ENSMUSG00000025326_ENSMUST00000107537|mus_mus|motif|central (ssRNA)", "RNA": "GGGAGUUCUACAGUCCGACGAUCUUAGCAUUACAGUAAAUAAGAGCUCUGUCUCAACUACUACAAGAAAGAAAAUAAUCCGGAGACAUCCUUUUCCCCUUCCAAUGAUUUGAAAGCUACCAUUAUCCCCUGCCAAUUAAAAUCCAACAGAGGAUUGAGCAUCA"}, "B16": {"name": "chr19:60011576:60011577:-_ENSMUSG00000040022_ENSMUST00000171986|mus_hu|FALSE|FALSE (ssRNA)", "RNA": "GGGAGUUCUACAGUCCGACGAUCUUUUGCUGUAAAUGGAUUGGUUGACUCAUAAUCAAAAUAGUCCUGGCGAUUUUCACUAAAUGCAUUAGGUGAUUUCAAGUCACAAGGGCUAUCAGAUCCCCCAUUGUUAAGUUUAUCAGACAACAGAGGAUUGAGCAUCA"}}, "note": "Numbering of substitutions follows the chain as printed. Over roughly 24,000 sequences, “enrichment r” has its median near 0.99; the highest 2% begin near 3.7. Shown is part of a subset that was picked to be rich in the highest values."}
{"target": "T1, UNK ZnF1-3 (human, UniProt Q9C0B0 31-174)", "T1 sequence": "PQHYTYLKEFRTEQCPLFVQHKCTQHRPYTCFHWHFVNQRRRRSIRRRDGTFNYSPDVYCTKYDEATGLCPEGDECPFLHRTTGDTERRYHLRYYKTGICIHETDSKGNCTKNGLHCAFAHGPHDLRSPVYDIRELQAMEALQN", "test": "nsRBNS (natural sequence RNA bind-n-seq); RBNS binding buffer (assumed for nsRBNS): 25 mM Tris pH 7.5, 150 mM KCl, 3 mM MgCl2, 0.01% Triton X-100, 500 ug/ml BSA, 20 U/ml SUPERase-In, 4 C; UNK is unkempt and MSI1 is Musashi-1; names of the RNAs are library labels; protein concentration not given here; high values mean tight binding", "units": {"binding signal": "enrichment R"}}
{"binder": "B1", "binding signal": 0.596}
{"binder": "B2", "binding signal": 0.61}
{"binder": "B3", "binding signal": 3.08}
{"binder": "B4", "binding signal": 4.08}
{"binder": "B5", "binding signal": 4.59}
{"binder": "B6", "binding signal": 1.56}
{"binder": "B7", "binding signal": 1.04}
{"binder": "B8", "binding signal": 0.986}
{"binder": "B9", "binding signal": 0.484}
{"binder": "B10", "binding signal": 1.43}
{"binder": "B11", "binding signal": 3.93}
{"binder": "B12", "binding signal": 2.8}
{"binder": "B13", "binding signal": 1.37}
{"binder": "B14", "binding signal": 5.3}
{"binder": "B15", "binding signal": 1.63}
{"binder": "B16", "binding signal": 0.505}
